# In PubChem BioAssay AID1454 (National Center for Advancing Translational Sciences (NCATS), 2008):
# Out of some 130,000 compounds screened, about 550 (0.42%) were called active. Entries that show only a call come without a potency. Not shown: some 4% with an inconclusive outcome. Calls come from the whole dose curve; as a rule, active = well fitted inhibition curve with a large enough effect; inconclusive = small, poorly fitted or top-dose-only effect, or effect the other way; inactive = flat fitted curve, though single readings scatter. Only a selection was taken, and actives are over-represented in it overall.
# Assay: qHTS Assay for Inhibitors of the ERK Signaling Pathway using a Homogeneous Screening Assay; Stimulation with EGF; note: nearly all actives have a fitted effect of over 55% in size
# Details: HEK293-V1b, EGF-stimulated phospho-ERK AlphaScreen; series mostly up to 11.5 µM
# Description: NIH Chemical Genomics Center [NCGC]
# NIH Molecular Libraries Screening Centers Network [MLSCN]
# Assay Submitter (PI): Dr. Wei Zheng, NCGC/NIH
# The Ras/extracellular-signal-regulated kinase (ERK) mitogen activated protein (MAP) kinase signaling pathway (ERK1/2 cascade) plays a key role in transmitting signals from the cell surface to the nucleus (Nishida and Gotoh 1993; Chang and Karin, 2001). The cascade is initiated by the small G-protein Ras, which recruits Raf from the cytosol, where activation occurs. Alternatively, this pathway can be activated by elevating intracellular cAMP, or by activation of a receptor tyrosine kinase as epidermal growth factor receptor.
# Activation of the ERK pathway is essential in increased cell division and cell survival. Sustained and constitutive activation of the ERK pathway, however, has been linked to uncontrolled cell proliferation, increased cell survival, and tumor progression. Thus, the ERK has been as an attractive target for cancer chemotherapy in the past few years (Sebolt-Leopold and Herrera, 2004). Given its physiological and pathological importance, assessment of ERK phosphorylation has been broadly performed in both basic research and drug discovery. Most assays for the measurement of ERK phosphorylation use the antibody-based detection methods, such as western blot and ELISA. These assays require multiple reagent additions with cell wash steps and are not suitable for high throughout screening.
# The current cell-based ERK phosphorylation assay was performed using AlphaScreen platform. AlphaScreen is a two bead-based proximity-dependent chemical energy transfer luminescent assay platform. The assay reagents (ERK SureFire(TM) kit) were supplied from TGR BioSciences (Australia). In the presence of specific antibodies, phosphorylated ERK will bring "donor" and "acceptor" beads to a proximity range (<200 nm), and subsequently lead a chemical luminescent reaction upon exciting donor beads with 680 nm laser. To exclude the assay-related false positives, we used a biotinylated rabbit IgG to perform counter-screen. The biotinylated antibody mimics the phosphorylated ERK1/2 for bringing streptavidin coated beads and protein-A coated beads to a proximity range for the AlphaScreen detection.
# NCGC Assay Protocol Summary:
# HEK293 cells stably expressing type-1 vasopressin receptor (V1b) were maintained in DMEM medium (Invitrogen, Carlsbad, CA) at 37C under a humidified atmosphere containing 5% CO2 and 95% air. The medium contained 10% FBS, 2 mM L-glutamine, non-essential amino acid, pyruvate and 50 U/ml penicillin and 50 ug/ml streptomycin (Invitrogen). The aliquots of frozen cells were stored at -135C and used for the compound screening. All compounds were screened as titrations from 0.6 nM to 46 uM final concentration. Epidermal growth factor (EGF) was used to stimulate the ERK phosphorylation pathway. The ERK phosphorylation in cells was determined using an AlphaScreen assay kit provided by […]. Data were normalized to the controls for basal activity (DMSO only) and 100% activation (25 nM EGF). AC50 values were determined from concentration-response data modeled with the standard Hill equation.
# (1) Seed 4 ul/well of resuspended frozen HEK293 cells containing 2000 cells in white 1536-well plates for overnight with 1% FBS at 37C under a humidified atmosphere containing 5% CO2 and 95% air.
# (2) Add 23 nL compounds in DMSO solution. The final titration was 0.6 nM to 46 uM.
# (3) Incubate at 37C for 30 min.
# (4) Dispense 0.5uL EGF (25 nM in final)
# (5) Incubate at 37C for 5 min.
# (6) Dispense 0.5uL of 1:2 diluted 5x lysis buffer.
# (7) Incubate at 37C for 10 min.
# (8) Dispense 1.5uL of mixture of activation buffer and reaction buffer with AlphaScreen beads (streptavidin donor beads and protein-A acceptor beads, 10 ng/well for each).
# (9) Incubate at room temperature for 5 hr.
# (10) Detect the assay plate in an EnVision plate reader (PerkinElmer) using the AlphaScreen detection mode.
# […]
# Potency is the fitted concentration of half-maximal effect.
row,Structure (SMILES),Potency
1,O=C(CCCNS(=O)(=O)c1cccc2nsnc12)NCCN1CCN(c2ccccc2F)CC1,inactive
2,COc1cccc(CNC(=O)CCC2CCCN(C(=O)c3ccoc3C)C2)c1 (stereo unspecified),inactive
3,COC(=O)c1ccccc1NC(=S)NC(=O)c1ccccc1F,inactive
4,Cc1c(Cc2ccccc2)c(=O)oc2cc(OCC(N)=O)ccc12,inactive
5,O=C(CNC(=O)COc1ccccc1)NCCc1ccccn1,inactive
6,COc1ccc(C(=O)N/N=C2\CCS(=O)(=O)c3ccc(F)cc32)cc1OC,inactive
7,O=C(NCC(=O)N(CC1CCCO1)C(C(=O)NC1CCCCC1)c1ccccc1)c1ccco1 (stereo unspecified),inactive
8,O=C(CSc1nnnn1-c1ccc(O)cc1)c1ccc(F)cc1,inactive
9,O=C(NCc1ccccc1Cl)C1CCN(S(=O)(=O)N2CCOCC2)CC1,inactive
10,COc1ccc(C/C(N)=N/OC(=O)c2ccco2)cc1OC,inactive
11,O=C(Nc1cc(Cl)cc(Cl)c1)C(NCCCO)c1ccccc1 (stereo unspecified),inactive
12,CN(C)/C=C(/C(=O)c1ccc(F)cc1)S(=O)(=O)c1ccc(F)cc1,inactive
13,CCN(CC)CCCSc1nc2ccccc2s1,inactive
14,OCC1(Cc2ccccc2C(F)(F)F)CCN(Cc2ccncc2)CC1,inactive
15,CN(C)S(=O)(=O)c1ccc(C(=O)NCC(C)(C)N2CCOCC2)cc1,inactive
16,N#C/C(=C/c1ccc(-c2ccccc2[N+](=O)[O-])o1)C(=O)NCCN1CCCCC1,inactive
17,CCN(CC)CCCNC(=O)Cn1cnc2sc(C)c(S(=O)(=O)N3CCN(c4ncccn4)CC3)c2c1=O,inactive
18,CSc1ccc(/C=N\NC(=O)CC(=O)NC(C)C)cc1,inactive
19,Cn1nc(C(F)(F)F)cc1-c1ccc(/C=C(\C#N)C(=O)c2cccc(C(F)(F)F)c2)s1,inactive
20,CCN(CC)CCNC(=O)c1ccc(NS(=O)(=O)c2ccc3c(c2)OCCO3)cc1,inactive
21,Oc1ccc2ccccc2c1N=Nc1nccs1,12.6 µM (active)
22,CN(C)S(=O)(=O)c1ccc(Cl)c(NC(=O)COC(=O)CC(NC(N)=O)c2ccc(Cl)cc2)c1 (stereo unspecified),inactive
23,O=C(CN1CCN(c2ccc(Cl)cc2)CC1)NCc1cccs1,inactive

row,Structure (SMILES),Potency
1,CN(C)c1ccc(Nc2c3c4c(cccc4n(C)c2=O)C(=O)c2ccccc2-3)cc1,3.16 µM (active)
2,Cn1c(SCC(=O)N2CCOCC2)nnc1-c1ccc2ncccc2c1,inactive
3,COc1ccc(-n2cnnc2SCC(=O)Nc2cccc([N+](=O)[O-])c2)cc1,inactive
4,CN(C)CCCn1c(SCCN2C(=O)c3ccccc3C2=O)nc2ccccc2c1=O,inactive
5,CC(=O)Nc1ccc(NC(=O)CSc2ncnc3c2cnn3Cc2ccccc2)cc1,inactive
6,O=C(O)/C=C/c1ccc2c(c1)OCCO2,inactive
7,COc1ccccc1Cn1c(CO)nc2ccccc21,inactive
8,O=C(NNC(=O)c1ccccc1[N+](=O)[O-])Nc1ccccc1C(F)(F)F,inactive
9,NS(=O)(=O)c1cccc(NC(=O)CSc2nc3ccccc3n2-c2ccccc2)c1,inactive
10,Fc1ccc(-c2csc(-c3ccc(C4SCCS4)cc3)n2)cc1F,inactive
11,COc1ccc(CCc2nnc(CCC(=O)NCc3cnn(-c4ccccc4C)c3)o2)cc1,inactive
12,CCNC(=O)COc1cc(C)c(Br)c(C)c1,inactive
13,O=C(COC(=O)c1ccccc1)Nc1cccc(S(=O)(=O)N2CCOCC2)c1,inactive
14,O=C(COC(=O)c1ccc(S(=O)(=O)Nc2ccccc2)cc1)NCC1CCCO1 (stereo unspecified),inactive
15,CC(=O)Nc1cccc(-c2nc3ccccc3s2)c1C,inactive
16,COC(=O)c1ccc(NC(=S)NN2CCOCC2)cc1,inactive
17,O=C(NCc1cccs1)c1cc(-c2ccccn2)nc2ccc(Br)cc12,inactive
18,CCN(CC)CCn1cnc2c1c(=O)n(CCOC(=O)c1cc(OC)c(OC)c(OC)c1)c(=O)n2C,inactive
19,N#C/C(=C\c1ccccc1C(F)(F)F)C(=O)Nc1ccccc1F,inactive
20,O=C(Nc1ccccc1Cl)/C(Cl)=C(\Cl)S(=O)c1ccccc1 (stereo unspecified),31.6 µM (active)
21,O=C(COC(=O)c1ccc(Cl)nc1)NCc1cccs1,inactive
22,O=C(O)c1cccnc1Sc1ncnc2sc3c(c12)CCC3,inactive
23,CCC(C)NC(=O)CN(C1CCCCC1)S(C)(=O)=O (stereo unspecified),inactive

row,Structure (SMILES),Potency
1,CC(C)NC(=O)NC(=O)CSc1nnc(-c2ccccc2F)n1N,inactive
2,CCC(=O)OCCNc1nc(-c2ccccc2)nc2ccccc12,inactive
3,Cc1c(C(=O)O)nnn1-c1nonc1N,inactive
4,Cc1[nH]n(C)c(=O)c1N=Nc1ccc(S(C)(=O)=O)cc1,inactive
5,C=C(C)c1cccc(C(C)(C)NC(=O)NCCN(CC)CC)c1,inactive
6,CCn1c(SCc2cc(=O)n3ccsc3n2)nc2ccccc21,inactive
7,CC(=O)c1cccc(NC(=O)[C@@H](NC(N)=O)C(C)C)c1,inactive
8,CC(=O)Oc1c2c(c3c(c1CC=C(C)C)O[C@@]14C(=CC5CC1C(C)(C)OC4(C/C=C(\C)C(=O)O)C5=O)C3=O)OC(C)(CCC=C(C)C)C=C2 (stereo partly specified),25.1 µM (active)
9,O=C(CN1CCN(Cc2ccc(F)cc2Cl)C1=O)NCc1cccs1,inactive
10,CCOC(=O)c1c(C)[nH]c2c1-c1ccccc1C(=O)C2=O,inactive
11,CCCC(=O)Nc1nnc(-c2ccccc2)o1,inactive
12,CCNC(=O)CC1C(=O)N(c2ccc(F)cc2)C(=O)N1Cc1cccs1 (stereo unspecified),inactive
13,O=C1CC2(CC(c3ccc(Cl)cc3)=NO2)C(=O)N1c1ccccc1 (stereo unspecified),inactive
14,Cc1cccc(N=Nc2c(C)[nH]n(-c3ccccc3)c2=O)c1,7.08 µM (active)
15,Oc1ccc(-c2nnc(Nc3ccccc3)c3ccccc23)cc1,inactive
16,CN1CCN(/N=C2/C(=O)Nc3ccc([N+](=O)[O-])cc32)CC1,inactive
17,CN(CCc1cn[nH]c1)C(=O)CC1C(=O)NCCN1Cc1cccc(Oc2ccccc2)c1 (stereo unspecified),inactive
18,CC1(C)CC(=O)C(CC(=O)N2CCC(Cc3ccccc3)CC2)C(=O)C1,inactive
19,COC(=O)C1=C(N)Oc2cc(C)[nH]c(=O)c2C1c1ccc(Cl)cc1 (stereo unspecified),inactive
20,O=C(NC(=S)NC1CCSC1=O)c1ccccc1F (stereo unspecified),20 µM (active)
21,COCCN(CCOC)C(=S)Nc1ccccc1Cl,inactive
22,Cc1ccc(S(=O)(=O)N(C)C)cc1NC(=O)c1n[nH]c(=O)c2ccccc12,inactive
23,NS(=O)(=O)c1ccc(NC(=O)COC(=O)c2ccco2)cc1,inactive

row,Structure (SMILES),Potency
1,COC(=O)c1cc(S(=O)(=O)N2CCC(C(N)=O)CC2)oc1C,inactive
2,COc1ccc(NC(=S)NCCNC(C)=O)cc1,inactive
3,CCNC(=O)c1ccc(OCC(=O)Nc2ccc(F)cc2)c(OC)c1,inactive
4,COC(=O)/C=C(\Oc1ccccc1)C1(O)CCCCC1,inactive
5,CSc1ccc(CN(C)CC(=O)NCc2ccc(F)cc2)cc1,inactive
6,O=C(O)c1ccc(/C=N/Nc2nc(N3CCCCC3)nc(N3CCCCC3)n2)cc1,inactive
7,CCCc1nc2c(c(=O)c3ccccc3n2C)c(=O)n1-c1cc(C)cc(C)c1,inactive
8,O=C(NNC(=S)NC(=O)c1cn(-c2ccccc2)nc1-c1ccccc1)c1ccncc1,inactive
9,COc1ccc(NC(=S)NCC2CCN(c3ccc(OC)cc3)C2)cc1 (stereo unspecified),25.1 µM (active)
10,O=C1CN(C(=O)CN2C(=O)NC3(CCCCC3)C2=O)c2ccccc2N1,inactive
11,COc1ccc(N2CCN(C(=O)/C(C#N)=C/c3ccccc3)CC2)cc1,inactive
12,CN(c1ccccc1)S(=O)(=O)c1ccc(Cl)c(C(=O)OCC(=O)N2CCOCC2)c1,inactive
13,COCCNc1nc2nonc2nc1N1CCCC1c1nccs1 (stereo unspecified),inactive
14,Cc1nc(S(=O)(=O)c2ccc(Br)cc2)nc2c1CCC2,inactive
15,CC(=O)Nc1ccc(-c2csc(NC=C3C(=O)OC(C)(C)OC3=O)n2)cc1,inactive
16,CN(CCOc1ccccc1)Cc1nc2cc(Cl)ccc2c(=O)[nH]1,inactive
17,CC(=O)Nc1ccc(-c2csc(NC(=O)Nc3ccccc3)n2)cc1,25.1 µM (active)
18,O=C(NCc1csc(-c2cccs2)n1)C1CC1,inactive
19,COc1ccc(CCNC(=O)C(=O)NCC2CCNCC2)cc1OC,inactive
20,CCOc1ccccc1N1CN(Cc2ccccc2)CNC1=S,inactive
21,CC1(C)OC(=O)C(=CSc2ccc(C(C)(C)C)cc2)C(=O)O1,inactive
22,O=C(/C=C/c1ccccc1)Oc1coc(CSc2ncccn2)cc1=O,inactive
23,Cc1nc2cc(NC(=O)Nc3cccc(F)c3)ccc2n1C,inactive

row,Structure (SMILES),Potency
1,CC(C)n1cnc2c(Nc3cccc(Cl)c3)nc(N(CCO)CCCO)nc21,inactive
2,O=C(CN1CCCC1)N1CCN(c2ccccc2)CC1,inactive
3,CCS(=O)(=O)c1ccc(O)c(NC(=O)COc2ccc(Cl)cc2)c1,inactive
4,OCCC1CN(Cc2ccc3nsnc3c2)CCN1C1CCCCC1 (stereo unspecified),inactive
5,O=C(CSc1nc2ccccc2s1)Nc1ccc(C(=O)O)cc1,inactive
6,O=C(Nc1ccc2oc(-c3ccccc3F)nc2c1)c1ccco1,inactive
7,Cc1nn(-c2ccccc2)c(C)c1/C=C/C(=O)OC(C)C(N)=O (stereo unspecified),inactive
8,N#C/C(=C\C1=C(N2CCOCC2)C(=C\c2ccccc2)/CC1)C(=O)Nc1ccccc1F,7.08 µM (active)
9,COc1ccc(NC(=O)N2CCC(Cc3ccccc3)CC2)cc1,inactive
10,Cc1ccc(CN(Cc2cccnc2)C(=S)Nc2cc(Cl)ccc2C)cc1,inactive
11,CC(C)=NN1C(=O)c2ccccc2NC1(C)C,inactive
12,C=CCOc1c(CNn2cn[nH]c2=S)cccc1OC,inactive
13,Cc1ccc(/C=N/NC(=S)Nc2cccc(S(=O)(=O)N(C)C)c2)o1,inactive
14,COCCCNC(=S)N(Cc1ccccc1)Cc1ccc(F)cc1,inactive
15,O=C(NCCc1csc(-c2ccccc2)n1)c1ccccc1F,inactive
16,Cc1ccc(N/C=C/C(=O)c2ccccc2)cc1C,inactive
17,COc1ccc(N2CCC(CNC(=S)Nc3c(C)cccc3C)C2)cc1 (stereo unspecified),12.6 µM (active)
18,Cc1cc(C)nc(NC(=O)/C=C/c2ccc(Cl)cc2)n1,inactive
19,C/C(=N/NC(=O)CC(=O)N/N=C(\C)c1ccc([N+](=O)[O-])cc1)c1ccc([N+](=O)[O-])cc1,inactive
